Measured values reported in PubChem BioAssay (EPA / NIEHS).
“And” between values parts separate entries of the source, which are not always exact repeats. Equal values may be shown once. Records with an inconclusive call do not appear. Some structures have more than one record in an assay (separate samples or runs), and their calls can disagree. The source made the active and inactive calls. How the source made its calls, unless noted: active means hit-call score of the fitted dose curve at least 0.9, where 1 is the maximum; inactive means score below 0.9.

read-out: UDP glucuronosyltransferase (UGT1A6), UGT1A6 (gene 54578); test: LTEA_HepaRG_UGT1A6: Life Technologies and Expression Analysis (LTEA) Assay for UDP glucuronosyltransferase (UGT1A6) using HepaRG (AID 2283539); conditions: mRNA level, 48 h; actives raise or lower the signal
In short: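 Human HepaRG cells were dosed for 48 h in serum-free induction medium with 0.5% DMSO vehicle, eight-point half-log series from 100 uM, in duplicate. UGT1A6 mRNA was measured by qRT-PCR, normalized to ACTB, GAPDH, POLR2A, and fitted bidirectionally against DMSO.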

Row | Structure (SMILES) | outcome
1 | ClC1C(Cl)C(Cl)C(Cl)C(Cl)C1Cl (stereo unspecified) | inactive
2 | N#Cc1c(Cl)c(Cl)c(Cl)c(C#N)c1Cl | inactive
3 | COc1nn(CSP(=S)(OC)OC)c(=O)s1 | inactive

read-out: X-box binding protein 1 (XBP1), XBP1 (gene 7494); test: LTEA_HepaRG_XBP1: Life Technologies and Expression Analysis (LTEA) Assay for X-box binding protein 1 (XBP1) using HepaRG (AID 2283540); conditions: mRNA level, 48 h; actives raise or lower the signal
In short: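 Differentiated human HepaRG cells in serum-free induction medium were exposed in duplicate for 48 h to eight half-log concentrations up to 100 uM in 0.5% DMSO. XBP1 mRNA was quantified by qRT-PCR, normalised to ACTB, GAPDH and POLR2A, with bidirectional fitting against DMSO.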

Row | Structure (SMILES) | outcome | AC50
4 | CCN(CC)C(=O)SCc1ccc(Cl)cc1 | inactive | 
5 | O=[N+]([O-])/N=C1\NCCN1Cc1ccc(Cl)nc1 |  | 25.5 µM (active)
6 | COP(=S)(OC)Oc1ccc(SC)c(C)c1 | inactive | 
7 | CCC(C)(C)C(=O)OC1=C(c2ccc(Cl)cc2Cl)C(=O)OC12CCCCC2 | inactive | 
8 | CC(C)OC(=O)Nc1cccc(Cl)c1 | inactive | 
9 | CCC(C)Nc1c([N+](=O)[O-])cc(C(C)(C)C)cc1[N+](=O)[O-] (stereo unspecified) |  | 73.8 µM (active)
10 | Oc1cc(Cl)ccc1Oc1ccc(Cl)cc1Cl | inactive | 
11 | CNC(=O)Oc1cccc(N=CN(C)C)c1 | inactive | 
12 | O=S(=O)(O)C(F)(F)C(F)(F)C(F)(F)C(F)(F)C(F)(F)C(F)(F)C(F)(F)C(F)(F)F | inactive | 
13 | CCc1ccc(C(=O)NN(C(=O)c2cc(C)cc(C)c2)C(C)(C)C)cc1 | inactive | 
14 | O=C(O)C(F)(F)C(F)(F)C(F)(F)C(F)(F)C(F)(F)C(F)(F)C(F)(F)F | inactive | 50 µM (active)
15 | O=C1c2ccccc2C(=O)N1SC(Cl)(Cl)Cl | inactive | 
16 | Oc1ccc(Cl)cc1Cc1ccccc1 | inactive | 
17 | COP(=O)(OC)OC=C(Cl)Cl | inactive | 
18 | O=[N+]([O-])c1c(Cl)c(Cl)c(Cl)c(Cl)c1Cl | inactive | 
19 | CNC(=O)Oc1ccccc1OC(C)C | inactive | 
20 | CC(C)(C)C(O)C(Oc1ccc(Cl)cc1)n1cncn1 (stereo unspecified) | inactive | 
21 | CN1CSC(=S)N(C)C1 | inactive | 
22 | OCCOc1ccccc1 | inactive | 
23 | CC1(c2ccc(Oc3ccccc3)cc2)OC(=O)N(Nc2ccccc2)C1=O (stereo unspecified) | inactive | 
24 | ClC1C(Cl)C(Cl)C(Cl)C(Cl)C1Cl (stereo unspecified) | inactive | 
25 | N#Cc1c(Cl)c(Cl)c(Cl)c(C#N)c1Cl |  | 82.3 µM (active)
26 | COc1nn(CSP(=S)(OC)OC)c(=O)s1 | inactive | 

test system: not listed separately; test: ATG_XTT_Cytotoxicity: Cytotoxicity Assessment in the Attagene TRANS-FACTORIAL HepG2 Assay (AID 2283584; active means hit-call score of the fitted dose curve at least 0.9, where 1 is the maximum;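 on AC50: cells exposed to compound for 24 h before reading; active means loss of viability signal versus DMSO baseline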); conditions: not given
In short: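 HepG2 human liver cells, transiently transfected with multiple GAL4-UAS reporter units, were dosed and read at 24 h by XTT as cell number. Loss of signal was fitted relative to DMSO negative control baseline.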

Row | Structure (SMILES) | outcome | AC50
27 | COP(=S)(OC)Oc1ccc(SC)c(C)c1 | inactive | 
28 | Oc1cc(Cl)ccc1Oc1ccc(Cl)cc1Cl | inactive | 66.3 µM (active) and 51.2 µM (active) and 39.8 µM (active)
29 | O=S(=O)(O)C(F)(F)C(F)(F)C(F)(F)C(F)(F)C(F)(F)C(F)(F)C(F)(F)C(F)(F)F | inactive | 151 µM (active) and 157 µM (active)
30 | O=C(O)C(F)(F)C(F)(F)C(F)(F)C(F)(F)C(F)(F)C(F)(F)C(F)(F)F | inactive | 
31 | Oc1ccc(Cl)cc1Cc1ccccc1 | inactive | 
32 | CC(C)(C)C(O)C(Oc1ccc(Cl)cc1)n1cncn1 (stereo unspecified) | inactive | 
33 | ClC1C(Cl)C(Cl)C(Cl)C(Cl)C1Cl (stereo unspecified) | inactive | 
